Screens (PubChem)
The list is not random: actives were taken first. Their share in the collection is about 21%.
AMA1 RON2 block = qHTS for Inhibitors of AMA1-RON; Towards Development of Antimalarial Drug Lead: Primary Screen. Potency, µM (top dose mostly 58.2 µM), most hits filed as inhibitors. Plasmodium falciparum AMA1 (3D7) - RON2 peptide interaction. AlphaScreen AMA1-biotinylated RON2 peptide binding. actives 0.2% (n = 360,000); note: nearly all actives have a fitted effect of over 45% in size
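AMA1 (3D7) with his tag at 25 nM final met compounds first, then biotinylated RON2 peptide at 25 nM; detection used donor plus acceptor beads, 10 µg/mL apiece, read by AlphaScreen after 30 min at room temperature.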
Pf growth 48h = Primary qHTS for delayed death inhibitors of the malarial parasite plastid, 48 hour incubation. Potency, µM (doses to about 28.7 µM), usual class: inhibitors. actives 5.9% (n = 310,000). P. falciparum luciferase growth in erythrocytes, 48 h
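Growth was read as firefly luciferase luminescence after a 48 h, 37 C, 5% CO2 exposure of compounds to reporter-bearing P. falciparum cultures (0.1% parasitemia, 2% hematocrit final) in Albumax-supplemented RPMI 1640.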
Pf growth 96h = Primary qHTS for delayed death inhibitors of the malarial parasite plastid, 96 hour incubation; P. falciparum luciferase reporter growth, 96 h; Potency, µM (highest dose often 28.7 µM), usual class: inhibitors; actives 6.9% (n = 320,000)
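P. falciparum expressing integrated firefly luciferase grown in erythrocytes (2% hematocrit, 0.05% parasitemia final) with compounds for 96 hours at 37 C, 5% CO2. Growth inhibition read as loss of luminescence after adding luciferase detection reagent.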
HCV inhibitor = qHTS Assay for Inhibitors of Hepatitis C Virus (HCV) | Huh7.5.1 HCVcc-Cre infection, luciferase reporter, 44 h | actives 3.4% (n = 340,000) | Potency, µM (series often up to 41.8 µM), actives largely listed as inhibitors
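Infectious HCVcc-Cre (~0.5 moi) was added to cells just after compound, with cells seeded 4 h earlier at 1,000 per well. Luciferase activity after 44 h culture reported infection; substrate was incubated 15 min at room temperature before reading.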
CHX counter = Cycloheximide Counterscreen for Small Molecule Inhibitors of Shiga Toxin. cell reporter, cycloheximide protein synthesis inhibition counterscreen. max response, %. actives 12% (n = 300,000). AID 2314, 2010; in the data active = max response mostly above about 13%, no sharp cut-off; inactive = mostly below about 14%; note: read at 38.3 µM for the half of the compounds with a filed dose
Shiga inhibitor = A qHTS for Small Molecule Inhibitors of Shiga Toxin; Vero cells, Shiga toxin protein synthesis inhibition reporter; inhibition, % at 38.7 µM; actives 9.2% (n = 290,000); in the data active = inhibition mostly above about 28%, no sharp cut-off; inactive = mostly below about 43%
Large screens that a line does not name were inactive. Unless noted, calls come from the whole dose curve; as a rule, active = well fitted curve in the direction sought with a large enough effect; inconclusive = small, poorly fitted or top-dose-only effect, or another doubt; inactive = no such curve, though single readings can be large; an effect the other way counts as inactive or inconclusive.

O=C1CN(S(=O)(=O)c2c(F)cccc2F)CCN1S(=O)(=O)c1ccc2c(c1)OCCO2	none (no result: AMA1 RON2 block, Pf growth 48h, Pf growth 96h, HCV inhibitor)
COc1ccc(/C=C/c2c(-c3ccc(OC)cc3)sc3ccc(N4CCOCC4)cc23)cc1	Pf growth 48h inconclusive, Pf growth 96h inconclusive
COC(=O)c1ccc(CN(c2ccc(C(=O)O)c(O)c2)S(=O)(=O)c2ccc(Cl)c([N+](=O)[O-])c2)cc1	HCV inhibitor inconclusive
CCCC(=O)C1=C(O)C(C(=O)OC)C(C)(C)CC1=NCc1ccccc1 (stereo unspecified)	Pf growth 48h inconclusive, Pf growth 96h 7.4µM
COc1ccccc1CNC(=O)c1cc(C2CC2)nc2c1cnn2C(C)C	Pf growth 48h 0.928µM, Pf growth 96h 0.738µM, HCV inhibitor 1µM (no result: CHX counter, Shiga inhibitor)
O=C(CN1CCCCC1)Nc1nnc(-c2ccc([N+](=O)[O-])cc2)s1	CHX counter 21.1
Cc1ccc(Cc2c(C)c(C#N)c3[nH]c4ccccc4n3c2=O)cc1	Pf growth 48h inconclusive, Pf growth 96h inconclusive, HCV inhibitor 11µM
O=C(N/N=C/c1ccccc1F)c1csc2c1CCCC2	CHX counter 41.6, Shiga inhibitor 79.0
Cc1ccc(NC(=O)CN(C)C(=O)C2CSC3(C)CCC(=O)N23)cc1 (stereo unspecified)	none (no result: Pf growth 48h, Pf growth 96h, HCV inhibitor, CHX counter, Shiga inhibitor)
CCCCC(=O)NC1(C(F)(F)F)C(=O)N(CC(C)C)C2=C1C(=O)CC(C)(C)C2 (stereo unspecified)	Shiga inhibitor 44
Cc1c(/C(O)=C2/C(=O)C(=O)N(CCN3CCOCC3)C2c2ccccn2)cnn1-c1ccccc1 (stereo unspecified)	Pf growth 96h inconclusive, CHX counter 28, Shiga inhibitor 50
CCOCCCNC(=O)c1cn(CC)c2ccc(S(=O)(=O)N(C)C3CCCCC3)cc2c1=O	Pf growth 48h 9.3µM, Pf growth 96h inconclusive
COc1ccc(C2CC(C)=C(C#N)S(=O)(=O)C2C#N)cc1 (stereo unspecified)	none
CCOC(=O)Nc1ccc(OC(=O)Oc2ccc(NC(=O)OCC)cc2)cc1	none (no result: Pf growth 48h, Pf growth 96h, CHX counter, Shiga inhibitor)
CCOC(=O)C1=C(C)NC(C)=C(C(=O)OCC)C1c1ccc(Br)o1	Pf growth 48h inconclusive, Pf growth 96h 12µM, HCV inhibitor inconclusive
O=C(CN1CCN(Cc2ccccc2)CC1)N1CCCc2c1c(=O)oc1ccc(O)cc21	Pf growth 48h 2.94µM, HCV inhibitor inconclusive
COc1ccc(C(=O)NN=C2CCCC2)c(OC)c1	Pf growth 96h inconclusive, CHX counter 20
O=C(C1CCC(CNS(=O)(=O)c2cccs2)CC1)N1CCCCC1 (stereo unspecified)	none (no result: Pf growth 48h)
O=C(CSCc1ccccc1Cl)N/N=C/c1ccco1	Pf growth 96h 13µM
Cc1cccc(-n2ncc3c(NCCN4CCOCC4)ncnc32)c1	none
CC(C)(C)c1ccc(C(=O)Nc2ccc(NC(=O)c3ccco3)cc2)cc1	Pf growth 48h inconclusive, Pf growth 96h 10µM, HCV inhibitor inconclusive
CCOc1ccc(NC(=O)C2CCCN(S(=O)(=O)c3c(C)noc3C)C2)cc1 (stereo unspecified)	none
Cc1cc(C)n(C(=O)c2nn(C)c(C)c2[N+](=O)[O-])n1	none
COc1cccc(OCc2nc(-c3ccc(Br)o3)no2)c1	CHX counter 28
CN(C)c1ccc(NC(=O)Cn2cc3c(n2)CCCC3)cc1	AMA1 RON2 block inconclusive, Pf growth 48h inconclusive, Pf growth 96h inconclusive, CHX counter 56, Shiga inhibitor 72
O=C(CN(Cc1ccc2c(c1)OCO2)C(=O)CNC(=O)c1ccco1)NC1CCCCC1	Pf growth 96h 7.4µM
COc1ccccc1/C=N/OC(=O)c1ccc(C)cc1	CHX counter 11
O=C(N/N=C/c1ccc(OC(F)F)cc1OC(F)F)NC1CCCCC1	Pf growth 48h 10.4µM, Pf growth 96h inconclusive, HCV inhibitor inconclusive
CCOc1ccccc1N(CC(=O)NC1CCCC1)C(=O)CNC(=O)c1cccs1	none
CC1CCN(S(=O)(=O)c2ccc3c(c2)C(=NO)c2cc(S(=O)(=O)N4CCC(C)CC4)ccc2-3)CC1	Pf growth 48h inconclusive, Pf growth 96h 5.9µM, HCV inhibitor 2µM
COc1cc(C2C(C(=O)OC(C)C)=C(C)Nc3[nH]c(=O)[nH]c(=O)c32)ccc1O (stereo unspecified)	none
CN(CC(=O)Nc1ccc(Cl)cc1)C(=O)CCC1CCCC1	none
COc1ccc(-c2ccc(N(C)C)cc2)cc1C1C2C=CCCC2(C)C(=O)N1Cc1ccccc1 (stereo unspecified)	none (no result: AMA1 RON2 block, Pf growth 48h, Pf growth 96h, HCV inhibitor)
COc1ccccc1NC(=O)CSc1nccc(-c2ccco2)n1	Pf growth 48h inconclusive, Pf growth 96h inconclusive (no result: CHX counter, Shiga inhibitor)
CN(C)c1ccc(/C=C/C(=O)c2ccc3c(c2)OCCO3)cc1[N+](=O)[O-]	CHX counter 42.7, Shiga inhibitor active
